Experimental findings from PubChem BioAssay AID1578 (Sanford-Burnham Center for Chemical Genomics, 2009) are described below.

Molecules are shown by their SMILES. About 3,000 (1%) of roughly 290,000 compounds were called active. Cut-off read from the data, not from the text of the source: active = inhibition mostly above about 36% (no sharp cut-off); inactive = mostly below about 34%. What follows is part of a selection rich in actives, with near analogues and random picks from the rest.

The nature of this assay: inhibition of NOD1-driven NF-kB reporter – cell-based, luminescence, uHTS, primary screen (AID 1578).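 Note: HEK-293T reporter cells stimulated with the NOD1 agonist gamma-tri-DAP.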 As to conditions: NOD1-driven NF-kB luciferase reporter cells, at 4 µM, hits give high values. Background: Reporter assays use an easily measured gene product as a stand-in for the process of interest.
The inhibition is the drop in the measured response relative to a control, in per cent. `CCOC(=O)C1CCN(C(=O)CCc2ccc(S(=O)(=O)NC(C)C)cc2)CC1`: the inhibition is -6.7% (inactive).
The result for `CN(CCO)c1ccc(/C=N/Nc2nncc3ccccc23)cc1` reads 57.1% (active); that for `O=C(NC(c1ccccc1)c1ccccc1)c1cccc(S(=O)(=O)NCc2ccccc2)c1`, -4.9% (inactive).
In the case of `COc1cccc(NC(=O)CC(=O)c2ccc([N+](=O)[O-])cc2)c1`, the inhibition is -3.4% (inactive).
`Cc1ccc(S(=O)(=O)N2CCN(c3ccc([N+](=O)[O-])cn3)CC2)cc1`: the inhibition was -9.1% (inactive).
The result for `CCN1C(=O)N(CC)C2NC(=S)NC21` (stereo unspecified) reads 8.6% (inactive).
The result for `O=C(CCN1CCN(Cc2ccccc2)CC1)Nc1ccccc1Cl` reads -19.8% (inactive).
In the case of `Cc1cc(C)cc(NC2=C(N)C(=O)c3ccccc3C2=O)c1` it was -4.5% (inactive).
Regarding `Cc1cc(=O)oc(C)c1C(=O)OCC(=O)c1ccc(Cl)c(Cl)c1`, the inhibition was -32.3% (inactive).
In the case of `O=C(N/N=C/c1ccc(OC(=O)c2cccc(F)c2)cc1)c1cccnc1` it was -21% (inactive).
For `CCn1c(Cc2ccccc2)nnc1SCC(=O)Nc1cc(C)on1`, the inhibition is 5% (inactive).
In the case of `Fc1ccc(-c2nnc(NC3=NCCCCC3)o2)cc1` it was 46.2% (inactive).
The result for `c1ccc(-c2noc(-c3ccno3)n2)nc1` reads -2.2% (inactive); that for `COc1ccc(/C(C)=N/OC/C(O)=C(\C#N)c2nc3ccccc3[nH]2)cc1OC`, 5.6% (inactive).
For `CC(=O)Nc1ccc(C(=O)N/C(=C/c2ccccc2)C(=O)Nc2cccc(C(=O)O)c2)cc1`, the inhibition is -27.4% (inactive).
The result for `O=C(O)c1ccc(N2CCCCS2(=O)=O)cc1` reads -12.1% (inactive).
The result for `CCN(CC)S(=O)(=O)c1cc(NC(=O)Cn2cnc3ccccc3c2=O)ccc1C` reads -1.6% (inactive); that for `C#CC(=O)N(c1ccc(OC)c(OC)c1)C(C(=O)NC1CCCC1)c1cccs1` (stereo unspecified), 79.9% (active); that for `Brc1ccc(/C=N/Nc2ccc3ccccc3n2)cc1`, -39.3% (inactive).
The result for `Cc1ccc(COc2ccc(-c3nnco3)cc2)cc1` reads -12.2% (inactive).
Consider `O=[N+]([O-])c1ccc(Nc2ccccc2O)c2nonc12`, for which the inhibition was -3.2% (inactive).
In the case of `COc1ccc(-c2noc(C3CCCN(C(=O)c4cccc(F)c4)C3)n2)cc1` (stereo unspecified), the inhibition was -12.2% (inactive).
The result for `COc1ccc(-c2nnc(SCC(=O)N(Cc3ccccc3)C(C)(C)C)o2)cc1OC` reads 58.8% (active); that for `COC(=O)c1sccc1NC(=O)/C=C/C(=O)O`, -34.3% (inactive); that for `Cc1[nH]n2c(=O)cc(C(C)C)nc2c1-c1ccccc1`, -8.4% (inactive).
The result for `Cc1ccc(NC(=O)c2ccc(CN3CCc4ccccc4C3)cc2)cc1` reads 42.4% (inactive).
Consider `O=C(CCl)N(C/C=C/c1ccccc1)c1ccc2c(c1)OCCO2`, for which the inhibition is 54.1% (active).
On to `CCCCOCCCNc1ncnc2c1[nH]c1ccccc12`, for which the inhibition is 65.9% (active).
In the case of `CCc1nc2ccccc2c(C(=O)OCC(=O)Nc2ccc(S(=O)(=O)N3CCOCC3)cc2)c1C` it was -22% (inactive).
The result for `CCCCc1nc2sc3c(SCCN(C)C)ncnc3c2c2c1CCC2` reads -4.1% (inactive); that for `O=C(Nc1ccc(N2CCOCC2)cc1)c1cnccn1`, 52.9% (active); that for `CC1Sc2ccc(S(=O)(=O)N3CCN(c4ccccc4)CC3)cc2NC1=O` (stereo unspecified), 30.2% (inactive).
In the case of `COc1cccc(CNC(=O)CSCc2cnn(-c3ccccc3)c2-n2cccc2)c1` it was 19.5% (inactive); in that of `O=C(C(=O)N1CCOCC1)c1cn(CCOc2ccccc2)c2ccccc12`, 1% (inactive); in that of `COCc1cc(NCc2ccc(Cl)cc2)nc(C)n1`, 21% (inactive).
As for `O=S(=O)(NC1CCCC1)c1cccc(-c2nnc(-c3ccccc3)o2)c1`, the inhibition was -5.3% (inactive).
The result for `CN(C(=O)COC(=O)c1cc(S(=O)(=O)N2CCCCC2)ccc1N1CCOCC1)C1CCS(=O)(=O)C1` (stereo unspecified) reads -0.1% (inactive).
Take `CCOC(=O)N1CCN(C(=O)CSCC(=O)Nc2nc(-c3ccccc3)cs2)CC1`: the inhibition is -14% (inactive).
In the case of `COc1cccc2sc3ccc(C#Cc4ccc(N)cc4)cc3c(=O)c12`, the inhibition is -70% (inactive).
In the case of `CC(=O)Nc1ccc(NC2=Nc3ccccc3N3C2=Nc2c(c(C)nn2-c2ccccc2)C3c2ccccc2)cc1` (stereo unspecified) it was 99% (active); in that of `O=C(N/N=C/c1cn(-c2cccs2)nc1-c1ccccc1)c1ccccc1Br`, -30.5% (inactive); in that of `COc1ccc(NC(=O)N2c3ccccc3CC2C)cc1OC` (stereo unspecified), -26.9% (inactive).
In the case of `CCOC(=O)Cc1c(C)nc2c(-c3cccc(Br)c3)c[nH]n2c1=O` it was 69.7% (active); in that of `CCOC(=O)c1c(/N=C/c2cc([N+](=O)[O-])ccc2O)sc(C)c1C`, -20.3% (inactive).
The result for `COc1ccc2c(CSc3nnc(-c4cccnc4)n3-c3ccccc3F)cc(=O)oc2c1` reads -12.1% (inactive); that for `O=C(Nc1ccc(Cl)c(Cl)c1)Nc1nnc(CSc2ccccc2)s1`, 74.5% (active).
For `Cc1cc(NC(=O)CC(F)(F)F)n(-c2ccccc2)n1`, the inhibition was -13.5% (inactive).
The result for `N#Cc1ccc(N2CCCC2C(=O)O)c([N+](=O)[O-])c1` (stereo unspecified) reads 6.2% (inactive).
In the case of `O=C(O)CCCN1C(=O)/C(=C/C=C/c2ccco2)SC1=S`, the inhibition was 23.3% (active).
For the compound `O=C(Cc1cccs1)Nc1nc2ccccc2s1`, the inhibition was -32.2% (inactive).
The result for `COc1ccc(CCNC(=O)Cn2c(=O)n(-c3cc(F)ccc3F)c(=O)c3sccc32)cc1OC` reads -47.6% (inactive); that for `CC[n+]1c(/C=C/c2c[nH]c3ccccc23)ccc2cc(C)ccc21`, 79.9% (active).
The result for `Cc1cccc(NC(=S)N/N=C(\c2ccccc2)C(C)C)c1` reads -62.9% (inactive).
The result for `Cc1cc(C)nc(-n2nc(C)c(Br)c2Nc2ccc(Br)cc2)n1` reads -10.9% (inactive).
Turning to `CCOc1cc(/C=C2/NC(=S)NC2=O)ccc1OCc1ccc([N+](=O)[O-])cc1`, the inhibition is -30% (inactive).
The result for `CCOC(=O)c1ccc(NC(=S)N2CCN(CCNC3=CC(=O)CC(C)(C)C3)CC2)cc1` reads -30.1% (inactive).
The result for `C=CCN(CC=C)C(=S)NC(=O)c1ccc(C)c(Br)c1` reads 108% (active).
In the case of `Cc1c(NC(=O)C(C#N)=C2CCCCC2)c(=O)n(-c2ccccc2)n1C` it was -3.8% (inactive); in that of `CC1CCCN(S(=O)(=O)c2ccc3oc(=O)ccc3c2)C1` (stereo unspecified), -39.5% (inactive); in that of `c1ccc(CCNc2ncnc3ccccc23)cc1`, 71.7% (active).
Take `O=C(NCc1ccco1)Nc1ccc(OC(F)(F)F)cc1`: the inhibition was -6.5% (inactive).
In the case of `CN1CCN(c2ncnc3c2cnn3-c2ccc(Cl)cc2)CC1` it was -13.8% (inactive).
The result for `O=C(Nc1ccc(OCC(F)(F)C(F)F)c(C(F)(F)F)c1)c1ccccc1O` reads 77.1% (active); that for `COc1ccc([N+](=O)[O-])cc1NC(=O)CSc1ccc2ccccc2c1`, 41.3% (inactive).
As for `CC(=O)NC1(c2ccccc2)CCN(c2nc(C)cc(C)n2)CC1`, the inhibition is -0.9% (inactive).
In the case of `C/C(=N\N=C(/N)SC1CC(=O)N(c2ccccc2)C1=O)c1cccs1` (stereo unspecified) it was 15.7% (inactive); in that of `C/C(=N\NC(=O)c1ccc2ccccc2c1)c1cccs1`, -67.5% (inactive).
Take `COc1cccc(C(=O)NCc2ccc3c(c2)OCO3)c1OC`: the inhibition was -33% (inactive).
Turning to `Cc1nn(C)cc1CNC(=O)c1ccc(Br)o1`, the inhibition is -3.1% (inactive).
In the case of `N/C(=N\OC(=O)c1ccccc1Cl)c1ccccn1` it was 54.7% (active); in that of `O=C(O)CC(C(=O)O)N1C(=O)/C(=C/C=C/c2ccco2)SC1=S` (stereo unspecified), -8.8% (inactive).
The result for `CCOc1ccc(/C=N/n2c(C)nc3ccccc3c2=O)cc1` reads -12.3% (inactive); that for `COC(=O)c1cn(NC(=O)c2ccccc2[N+](=O)[O-])c(=O)c2ccccc12`, -27.3% (inactive); that for `Cc1ccc2nc(-c3cc(-c4ccccc4)no3)cn2c1`, -4.9% (inactive).
In the case of `Clc1ncccc1-c1nnn(-c2ccccc2Br)n1` it was -23.5% (inactive); in that of `O=C(COc1ccc2c3c(c(=O)oc2c1)CCC3)Nc1ccc(CN2CCOCC2)cc1`, -11.6% (inactive); in that of `O=C(O)/C=C\C(=O)NNC(=O)c1cc(-c2ccccc2)n[nH]1`, -10% (inactive).
As for `COc1cc2c(c(O)c1OC)-c1c(cc(OC)c(OC)c1OC)C[C@@H](C)[C@@H](C)C2`, the inhibition was 1.8% (inactive).
In the case of `CC1=C(C(=O)OCc2ccccc2)C(c2cccc(Cl)c2Cl)NC(=O)N1CCCCCC(=O)O` (stereo unspecified) it was 8.9% (inactive).
In the case of `COc1ccc2[nH]c(C(=O)O)c(NS(=O)(=O)c3ccc(C)c(C)c3)c2c1` it was -3.1% (inactive); in that of `O=C(CCc1nc(-c2ccccc2)no1)NCc1ccco1`, 11% (inactive).
The result for `c1ccc2c(c1)OCC(c1nn3c(Cn4nnc5ccccc54)nnc3s1)O2` (stereo unspecified) reads -10.7% (inactive); that for `CCN(CC)C(=O)c1ccc(-c2nnc(Nc3ccc(C(=O)N(C)C)cc3)c3ccccc23)cc1`, 37.7% (inactive); that for `O=c1c(/C=N\NS(=O)(=O)c2ccccc2)coc2ccc(Cl)cc12`, 69.9% (active).
Regarding `O=[N+]([O-])c1ccc2ncnc(Nc3ccc4c(c3)OCCO4)c2c1`, the inhibition is 65.2% (active).
In the case of `O=C(c1ccc(S(=O)(=O)N2CCCC2)cc1)N(Cc1ccco1)C1CCS(=O)(=O)C1` (stereo unspecified) it was -10.9% (inactive); in that of `COc1cccc2c1-c1c(O)cccc1C2=O`, -18.2% (inactive).
In the case of `O=C(Nc1nc2cc3c(cc2s1)OCCO3)c1cccc(N2C(=O)CCC2=O)c1` it was -14.7% (inactive).
The result for `CC(C)CC(C(=O)N1CCc2ccccc2C1)N1C(=O)c2ccccc2C1=O` (stereo unspecified) reads 5.4% (inactive); that for `Oc1ccc(-c2nc3ccccc3s2)cc1`, -6.1% (inactive); that for `O=C1C(=C2SCCCS2)CC/C1=C\c1ccc(F)cc1`, 76.9% (active).
In the case of `N=c1ccn(Cc2cccc(Cl)c2)cc1`, the inhibition was 8.9% (inactive).
As for `CCOc1ccc(CCNC(=O)CCC(=O)N2CCOc3ccccc32)cc1OCC`, the inhibition is -4.6% (inactive).
In the case of `Cc1c(CCOC(=O)c2cccc([N+](=O)[O-])c2)sc[n+]1CC(=O)c1ccccc1` it was -44.5% (inactive); in that of `COc1ccc(C2N3CC4(C)CN2CC(C)(C3)C4=O)cc1OC` (stereo unspecified), -7.8% (inactive).
In the case of `CC1(C)CC(=O)c2c(O)cc(O)cc2O1` it was -18.9% (inactive).
